Among the test systems are NCI-H23 lung; NCI-H226 lung; NCI-H322M lung; HOP-62 NSCLC; NCI-H460 lung; HOP-92 NSCLC; NCI-H522 lung; A549/ATCC NSCLC; 786-0 renal; COLO 205 colon; DU-145 prostate; K-562 leukemia; MALME-3M melanoma; MDA-MB-231 breast; RXF 393 renal; SF-268 CNS; SF-295 CNS; SF-539 CNS; UACC-257 melanoma; M14 melanoma.
Holding throughout (test): NCI-60 one-dose screen, 48 h (100 = growth as untreated, 0 = no growth, -100 = all killed)
What all share (settings): 10 µM unless noted

About 83,000 compounds went through this panel and 20% of them were active in at least one assay; those are over-represented in the sample as a whole.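 Cells were grown in 96-well plates and exposed to the test compound at a single concentration for 48 hours; results are reported as percent growth, with values below 10 considered active.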 A number with no mark means an inactive call. The source made the active and inactive calls.

As to `Fc1c[c-]c(-c2ccccn2)c(F)c1.[CH3-].[Pt+2].c1ccc(P(C[PH+](c2ccccc2)c2ccccc2)c2ccccc2)cc1`, the growth with NCI-H23 lung is -51.1% (active); in the assay on NCI-H226 lung, 3.56% (active); with NCI-H322M lung, 2.51% (active); in the assay on HOP-62 NSCLC, 0.563% (active); with NCI-H460 lung, -68.8% (active); with HOP-92 NSCLC, -80.7% (active). Besides, the growth is -24% (active) in the assay with NCI-H522 lung; -0.672% (active) with A549/ATCC NSCLC; -52.5% (active) in the assay on 786-0 renal; -29.9% (active) in the assay on COLO 205 colon; 5.54% (active) with DU-145 prostate; 4.93% (active) in the assay with K-562 leukemia. For the same compound, the growth with MALME-3M melanoma is -83.2% (active); in the assay with MDA-MB-231 breast it was -59% (active); in the assay on RXF 393 renal, -82.3% (active); in the assay on SF-268 CNS it was 16.9%; in the assay with SF-295 CNS, 6.1% (active); in the assay on SF-539 CNS, -86.3% (active). Moreover, the growth is -4.95% (active) in the assay with UACC-257 melanoma and -20% (active) in the assay with M14 melanoma.

For the compound `O=C(CCCCCCSc1nc(-c2ccccc2)cc(-c2ccc(Cl)cc2)n1)NO`, the growth with NCI-H23 lung was -17.7% (active); in the assay on NCI-H226 lung, 2.23% (active); in the assay on NCI-H322M lung, 21.3%; in the assay on HOP-62 NSCLC, -9.16% (active); with NCI-H460 lung, 7.04% (active); with HOP-92 NSCLC it was -7.58% (active). The growth in the assay with NCI-H522 lung is -15.8% (active); in the assay with A549/ATCC NSCLC, -23% (active); in the assay with 786-0 renal it was 1.46% (active); with COLO 205 colon, 20.9%; in the assay on DU-145 prostate it was 6.26% (active); in the assay with K-562 leukemia, 8.35% (active). For the same compound, the growth with MALME-3M melanoma is 7.3% (active); in the assay with MDA-MB-231 breast it was 25.3%; in the assay with RXF 393 renal, -17% (active); in the assay with SF-268 CNS it was 15%; in the assay with SF-295 CNS, 27.1%; in the assay with SF-539 CNS, 25%. For the same compound, the growth is 6.32% (active) in the assay with UACC-257 melanoma and 6.52% (active) in the assay with M14 melanoma.

Take `COc1cccc(-c2nn(-c3ccccc3)cc2-c2ccnc(NCCNC(=O)c3ccccc3)c2)c1`: the growth with NCI-H23 lung is 61.4%; with NCI-H226 lung it was 70.4%; with NCI-H322M lung it was 109%; in the assay with HOP-62 NSCLC, 60.7%; with NCI-H460 lung, 63.7%; in the assay with HOP-92 NSCLC, 52.8%. Besides, the growth was 56.7% in the assay on NCI-H522 lung; 41.8% in the assay with A549/ATCC NSCLC; 54.4% with 786-0 renal; 62.6% in the assay on COLO 205 colon; 74.5% with DU-145 prostate; 38.2% in the assay with K-562 leukemia. Moreover, the growth is 95.7% with MALME-3M melanoma; 55.3% with MDA-MB-231 breast; 79.9% in the assay with RXF 393 renal; 78.3% in the assay with SF-268 CNS; 62.1% in the assay with SF-295 CNS; 96.9% in the assay on SF-539 CNS. Moreover, the growth in the assay on UACC-257 melanoma is 49.7%; with M14 melanoma, 55.3%.

As to `CC(=O)[C@@H]1CC[C@]2(COS(=O)(=O)c3ccc(C)cc3)CC[C@]3(C)[C@H](CC[C@@H]4[C@@]5(C)CCCNC(C)(C)[C@@H]5CC[C@]43C)[C@@H]12`, the growth in the assay on NCI-H23 lung was 78.6%; in the assay on NCI-H226 lung it was 86%; with NCI-H322M lung, 93.7%; with HOP-62 NSCLC, 87.1%; in the assay on NCI-H460 lung, 41.8%; in the assay with HOP-92 NSCLC it was 57.6%. Besides, the growth was 89.8% in the assay with NCI-H522 lung; 70.5% in the assay with A549/ATCC NSCLC; 89.5% with 786-0 renal; -62.4% (active) in the assay with COLO 205 colon; 86.6% with DU-145 prostate; 2.27% (active) with K-562 leukemia. Also, the growth in the assay with MALME-3M melanoma is 88.1%; in the assay with MDA-MB-231 breast, 96.4%; in the assay with RXF 393 renal, 63.9%; in the assay with SF-268 CNS it was 73.2%; in the assay on SF-295 CNS, 101%; with SF-539 CNS, 77.4%. The growth in the assay on UACC-257 melanoma was 49.9%; in the assay on M14 melanoma, 79%.

For the compound `CCOC(=O)c1c2c(n3ccc(NC(=O)OC(C)(C)C)cc13)C(=O)c1ncccc1C2=O`, the growth with NCI-H23 lung is -77.5% (active); in the assay with NCI-H226 lung it was -63.7% (active); with NCI-H322M lung, -19.5% (active); with HOP-62 NSCLC it was -76.8% (active); in the assay with NCI-H460 lung, -82.6% (active); in the assay with HOP-92 NSCLC it was -10.3% (active). Besides, the growth was -56.1% (active) in the assay with NCI-H522 lung; -57.3% (active) in the assay with A549/ATCC NSCLC; -49.3% (active) in the assay with 786-0 renal; -54.6% (active) with COLO 205 colon; -30.2% (active) in the assay with DU-145 prostate; -23.9% (active) with K-562 leukemia. Further, the growth was -21.6% (active) with MALME-3M melanoma; 2.02% (active) in the assay on MDA-MB-231 breast; -38.4% (active) in the assay on RXF 393 renal; -16.7% (active) with SF-268 CNS; -67.1% (active) in the assay on SF-295 CNS; -45.9% (active) with SF-539 CNS. Besides, the growth was -40.9% (active) in the assay on UACC-257 melanoma and -55.8% (active) in the assay with M14 melanoma.

For the compound `O=[N+]([O-])c1ccc(-c2cc(-c3ccc(Nc4nc(Nc5ccc(Cl)cc5)nc(Nc5ccc(Cl)cc5)n4)cc3)no2)cc1`, the growth in the assay with NCI-H23 lung was 84.1%; with NCI-H226 lung, 109%; in the assay on NCI-H322M lung, 88.4%; in the assay on HOP-62 NSCLC, 87.4%; in the assay with NCI-H460 lung, 95.9%; in the assay with HOP-92 NSCLC it was 66.1%. The growth in the assay on NCI-H522 lung is 80.9%; in the assay on A549/ATCC NSCLC, 88.6%; in the assay with 786-0 renal it was 89.7%; in the assay with COLO 205 colon, 95.4%; with DU-145 prostate it was 87.7%; with K-562 leukemia it was 65.6%. For the same compound, the growth in the assay with MALME-3M melanoma was 96.3%; in the assay with MDA-MB-231 breast it was 73.5%; in the assay with RXF 393 renal it was 71.7%; in the assay with SF-268 CNS, 96.1%; in the assay on SF-295 CNS, 563%; in the assay on SF-539 CNS it was 95.4%. The figures for the growth in the assay with UACC-257 melanoma and with M14 melanoma were 105% and 102%, respectively.

As to `Cc1cccc(-c2nc(N(C)c3ccc4ncsc4c3)c3ccccc3n2)n1`, the growth is 78.2% in the assay with NCI-H23 lung; 84% in the assay with NCI-H226 lung; 100% with NCI-H322M lung; 69.7% with HOP-62 NSCLC; 70.7% with NCI-H460 lung; 91.8% with HOP-92 NSCLC. In addition, the growth in the assay on NCI-H522 lung was 30.4%; in the assay on A549/ATCC NSCLC, 48.5%; in the assay with 786-0 renal, 94%; with COLO 205 colon, 57.3%; in the assay with DU-145 prostate it was 94.1%; in the assay on K-562 leukemia, 21.6%. Moreover, the growth in the assay with MALME-3M melanoma was 79.5%; in the assay with MDA-MB-231 breast it was 63.6%; in the assay with RXF 393 renal, 84.3%; in the assay with SF-268 CNS, 94.1%; in the assay with SF-295 CNS, 77%; in the assay on SF-539 CNS, 92.1%. For the same compound, the growth with UACC-257 melanoma is 76.1%; with M14 melanoma it was 54.1%.

With `CN(c1ccccc1)c1ccc2c(c1)OCCC21CC1Nc1cnccc1C(=O)O` (stereo not given), the growth was 95.4% with NCI-H23 lung; 63.9% in the assay with NCI-H226 lung; 87.5% with NCI-H322M lung; 63.2% in the assay on HOP-62 NSCLC; 45.7% with NCI-H460 lung; 101% in the assay on HOP-92 NSCLC. For the same compound, the growth with NCI-H522 lung was 63.7%; in the assay on A549/ATCC NSCLC it was 83.4%; with 786-0 renal, 72.9%; with COLO 205 colon, 68.6%; with DU-145 prostate, 88.8%; with K-562 leukemia, 41.2%. Also, the growth in the assay on MALME-3M melanoma was 67.5%; with MDA-MB-231 breast, 72.8%; in the assay with RXF 393 renal, 76.4%; in the assay with SF-268 CNS, 60.2%; with SF-295 CNS, 44.2%; in the assay on SF-539 CNS it was 52.7%. Also, the results for the growth in the assay on UACC-257 melanoma and in the assay on M14 melanoma were 77.5% and 81.2%, respectively.

For the origin of these results see PubChem BioAssay (NCI).
